High-throughput results: PubChem, Broad Institute
An excerpt weighted towards active compounds, which were near 3.9% of everything screened.
CDK5 p35 inh – blocks human CDK5/p35 kinase activity. Q00535+Q15078. 0.01% of 330,000 active. inhibition, % at 10 µM. Recombinant CDK5/p35, ADP-Glo luminescence, 60 min;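 active = highest replicate inhibition of at least 50% and at least 75% of replicates reaching 50%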;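 note: plate controls were DMSO neutral control for no effect and GW8510 at 10 µM for full effect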
ALR inh – inhibitors of human sulfhydryl oxidase ALR; inhibition, % (test concentration not listed); P55789; 3.8% of 290,000 active; purified ALR, DTT oxidation, H2O2 HRP-luminol luminescence; AID 485317;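 active = mean replicate inhibition above about 79%, with every replicate also reaching it, limit read from the data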
Target sequence (P55789 whole entry, looked up): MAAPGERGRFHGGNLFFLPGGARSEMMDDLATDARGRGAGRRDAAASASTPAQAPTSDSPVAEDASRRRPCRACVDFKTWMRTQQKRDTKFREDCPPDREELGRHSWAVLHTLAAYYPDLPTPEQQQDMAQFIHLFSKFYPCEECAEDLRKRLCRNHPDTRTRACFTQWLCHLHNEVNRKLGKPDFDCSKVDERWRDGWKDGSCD
Mot1-301 SUMO – SUMOylation pathway inhibition by Mot1-301 growth rescue; S. cerevisiae Mot1-301 growth rescue, ATP luminescence, 38.5C; percent above DMSO median, 100 means doubled; growth rescue, % at 18.8 µM; 1% of 320,000 active;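 active = every valid replicate shows activation above 250% relative to neutral control wells; inactive = the rest, any valid replicate at or below 250%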;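 note: OY570 slx delta 5 strain wells were the positive control but not used for scaling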
Glyco luc inh – blocks N-linked glycosylation in D54 reporter cells; D54 ERlucT glycosylation luciferase reporter, 24 h; percent of 100 nM tunicamycin response; reporter increase, % at 12.5 µM; 0.23% of 360,000 active; AID 588692;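 active = mean luciferase reporter signal, scaled so untreated is 0 and the glycosylation-blocking control 100, at or above a set limit in every replicate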;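 note: luciferase carries N-glycosylation sites so blocking glycosylation raises the light; 0% = median of neutral control wells and 100% = median of 100 nM tunicamycin wells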
NSD2 HMT inh – NSD2 (human) methyltransferase inhibition; O96028; NSD2 peptide methylation, AlphaScreen, 120 min; inhibition, % at 12.5 µM; 0.54% of 310,000 active; AID 743445; in the data active = inhibition above about 50%
Casp6 inh – blocks human caspase-6 cleavage activity; purified caspase-6, Z-VEID-R110 cleavage fluorescence; inhibition, % at 12.5 µM; 0.53% of 350,000 active; AID 686996;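 active = mean inhibition across replicates at least about 35%, with every replicate also reaching that limit, limit read from the data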;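 note: 0% = median of neutral control wells and 100% = no fluorescence left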
Target sequence (P55212 24-179 limits assumed): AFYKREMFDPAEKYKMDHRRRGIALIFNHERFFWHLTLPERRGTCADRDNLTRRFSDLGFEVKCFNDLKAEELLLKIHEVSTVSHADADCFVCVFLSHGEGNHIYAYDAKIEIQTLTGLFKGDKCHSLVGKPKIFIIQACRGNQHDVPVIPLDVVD
Target sequence (P55212 194-293 limits assumed): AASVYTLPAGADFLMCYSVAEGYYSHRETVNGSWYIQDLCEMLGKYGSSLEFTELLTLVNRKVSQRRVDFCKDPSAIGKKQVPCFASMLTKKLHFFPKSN
Starred values were filed as active, the others as inactive; nt = no result given.

SMILES | CDK5 p35 inh | ALR inh | Mot1-301 SUMO | Glyco luc inh | NSD2 HMT inh | Casp6 inh
COc1ccc(C(=O)CCc2nc3ccccc3s2)cc1 | 0.7 | -7.0 | 355.1* | -2.6 | -2.7 | nt
COc1ccc(/C=C(\NC(=O)c2ccccc2)C(=O)NCc2cccnc2)cc1 | 0.9 | -2.5 | 269.9* | 0.1 | -1.3 | 0.1
CCC12CN(C(=O)c3ccco3)CC(CC)(CN(C(=O)c3ccco3)C1)C2=O | 2.5 | 2.5 | 307.9 | 0.6 | 0.4 | 55.3*
CC(=O)N1[C@@H](CO)[C@@H](c2ccccc2)C12CN(C(=O)c1ccccc1)C2 | nt | nt | nt | nt | nt | -2.2
COc1ccccc1-c1ccc2c(c1)O[C@H](CN(C)S(=O)(=O)c1ccc(F)cc1)[C@H](C)CN([C@@H](C)CO)S2(=O)=O | nt | nt | nt | nt | nt | -2.6
CC(=O)N1CCN=C1SCc1ccc(C(F)(F)F)cc1 | 0.8 | 99.0* | -14.4 | 12.0 | 12.4 | -1.0
C/C(=N\Nc1ccc(F)cc1F)c1ccc(N2CCOCC2)cc1 | -1.6 | 39.9 | 279.3* | 0.3 | -1.5 | 21.6
O=C(N/N=C/c1ccc(O)cc1O)C(=O)N/N=C/c1ccc(O)cc1O | 0.6 | 2.9 | -26.3 | 2.5 | 1.6 | 39.4*
Cc1[nH]c2ccccc2c1CCNC(=O)CCC(=O)c1ccccc1 | -1.9 | 95.3* | -23.1 | 0.6 | -3.4 | -0.9
O=C(Nc1ccc(Nc2ccccc2)cc1)c1ccc(Br)o1 | -0.3 | 99.4* | -32.8 | -1.7 | 28.5 | nt
CCOc1ccccc1NC(=O)Cn1c(=O)c2ccccc2n(CC)c1=O | 1.0 | 6.3 | 8.5 | -0.1 | 5.6 | nt
CC1(C(=O)N2CCN(c3ccc([N+](=O)[O-])cc3)CC2)CC1(Cl)Cl (centres undefined) | -1.5 | 13.2 | 5.0 | -0.7 | 6.1 | -0.5
COCC(=O)Nc1ccc2c(c1)[C@H]1C[C@@H](CC(=O)NCc3cccnc3)O[C@@H](CO)[C@H]1O2 | nt | nt | nt | nt | nt | 0.0
Cc1c(O)ccc(/C(Cc2ccc3ccccc3n2)=N\O)c1O | -0.8 | 27.7 | 11.7 | -6.8 | 1.2 | nt
COc1ccc(NCc2ccc([N+](=O)[O-])s2)cc1 | 1.2 | 98.8* | 58.8 | 4.7 | 8.2 | nt
COC(=O)c1ccc(CNC(=O)CNc2cc(C(F)(F)F)ccc2N2CCOCC2)cc1 | 0.9 | 99.5* | -1.8 | -1.3 | -1.0 | nt
CCn1c(=O)n(CC)c2cc(N3CCCC3)c(NC(=O)c3ccc(F)cc3)cc21 | -1.5 | 99.5* | 3.3 | 4.8 | 4.4 | 0.4
CCn1c(CSCc2ccc(F)cc2)nnc1SCC(=O)N1CCN(c2ccccc2)CC1 | -0.4 | 96.8* | 11.8 | -2.3 | -2.1 | nt
CC(=O)C1=C(C)OC(N)=C(C#N)C1c1cc([N+](=O)[O-])ccc1Cl (centres undefined) | 0.6 | 8.3 | 6.3 | 29.5* | -3.5 | 1.2
Cc1ccc(S(=O)(=O)CC(=O)N2CCN(c3ccc(F)cc3)CC2)cc1 | -1.9 | 17.4 | -16.0 | 1.4 | -3.3 | 0.5
Cc1ccc(NC(=O)NC(=O)CN2CCC(C(N)=O)CC2)c(C)c1 | 0.4 | -1.7 | -5.9 | 0.1 | -11.7 | -1.7
CSc1ccc(NC(=O)CSc2nc3[nH]c(=O)cc(O)c3s2)cc1 | 0.2 | 99.0* | 3.4 | 2.3 | -1.5 | 0.9
Nc1nnc(-c2cc3ccccc3oc2=O)s1 | -0.3 | nt | -13.0 | 1.0 | 1.7 | nt
C[C@@H]1CCCCO[C@@H](CN(C)C(=O)Nc2ccc3c(c2)OCO3)[C@@H](C)CN([C@H](C)CO)C(=O)c2cc(NS(=O)(=O)c3ccccc3)ccc2O1 | nt | nt | nt | nt | nt | 1.8
CO[C@@H]1CN(C)C(=O)c2ccc(NS(=O)(=O)c3cn(C)cn3)cc2OC[C@H](C)N(CCC(F)(F)F)C[C@H]1C | nt | nt | nt | nt | nt | 5.8
SMILES | CDK5 p35 inh | ALR inh | Mot1-301 SUMO | Glyco luc inh | NSD2 HMT inh | Casp6 inh
O=C(C[C@H]1C[C@H]2c3cc(NC(=O)NC4CCCCC4)ccc3O[C@H]2[C@@H](CO)O1)NCCc1ccccc1 | nt | nt | nt | nt | nt | -1.8
CC(C)n1c(NCc2ccc(N(C)C)cc2)nc2ccccc21 | -0.1 | 92.7* | -15.7 | -0.7 | 10.0 | nt
COCC(=O)Nc1ccc(C)c(Cl)c1 | 0.0 | nt | -8.4 | 0.7 | -2.7 | nt
COCCn1c(CCc2ccccc2)n[nH]c1=S | -0.6 | 85.2* | 2.2 | -0.6 | 6.5 | -0.8
Cc1cccc(OCC(=O)NNc2c3ccccc3nc3ccccc23)c1 | -0.7 | 98.9* | -14.9 | -1.0 | 1.1 | -0.1
COc1cccc(NC(=O)CN(C)C(=O)/C=C/c2cn(-c3ccccc3)nc2-c2ccc(C)cc2)c1 | -1.9 | -7.6 | -7.5 | -4.7 | -1.3 | 0.3
CN(C)CCCNC(=O)C[C@@H]1CC[C@@H]2[C@H](COc3ccc(NC(=O)c4ccccc4F)cc3C(=O)N2C)O1 | nt | nt | nt | nt | nt | -50.6
Cc1ccc(-c2nnc(-c3ccc4c(c3)OCO4)o2)cc1 | -1.7 | -0.6 | 10.2 | -4.7 | -1.6 | -3.4
Cc1ccnc2nc(C(=O)OCC(=O)c3ccc(NC(=O)CC(C)C)cc3)nn12 | 1.4 | -4.4 | -2.3 | 9.0 | 0.0 | 0.4
CSc1nc(-c2ccco2)nn1C(=O)c1ccccc1 | -0.7 | 0.8 | -0.4 | 1.8 | 0.6 | nt
CCC(=O)Nc1ccc2c(c1)C(=O)N(C)C[C@@H](OC)[C@H](C)CN(Cc1ccccn1)[C@H](C)CO2 | nt | nt | nt | nt | nt | -1.4
O=C(O)c1cc(Nc2cc(Cl)c3nonc3c2[N+](=O)[O-])ccc1O | -0.2 | 5.9 | -13.2 | 2.8 | 15.7 | 49.5*
CCOC(=O)c1c(-c2ccc(C)cc2)csc1NC(=O)CCN1CC(C)OC(C)C1 (centres undefined) | 2.8 | 97.2* | 144.9 | -8.7 | 0.2 | -5.3
C[C@@H]1CN([C@H](C)CO)S(=O)(=O)c2ccc(C#CC3CC3)cc2O[C@@H]1CN(C)C(=O)c1ccccn1 | nt | nt | nt | nt | nt | -0.4
COc1ccc(CN(C)C[C@@H]2Oc3ccc(NC(=O)Nc4ccc5c(c4)OCO5)cc3C(=O)N([C@H](C)CO)C[C@H]2C)cc1 | nt | nt | nt | nt | nt | -1.3
CCOc1cc(C2Nc3ccccc3NC3=C2C(=O)CC(C)(C)C3)ccc1O (centres undefined) | 0.0 | 89.8* | 12.1 | 2.3 | 3.4 | 5.8
Nc1nc(CSc2nc3ccccc3[nH]2)nc(N2CCOCC2)n1 | 0.2 | -3.7 | 317.1* | -1.6 | nt | nt
CC(C(=O)N1CCOCC1)N1C(=O)c2ccccc2C1=O (centres undefined) | -2.1 | -0.5 | 18.3 | 1.2 | 8.6 | nt
CN1c2ccc(-c3cccc(F)c3)cc2[C@@H]2[C@@H](CCN2C(=O)C2CCC2)[C@@H]1CO | nt | nt | nt | nt | nt | 0.9
CC(=O)C1=C(O)C(=O)N(c2ccc(Br)cn2)C1c1ccccc1[N+](=O)[O-] (centres undefined) | 0.9 | -3.0 | -1.3 | -0.3 | 1.8 | 5.7
O=C(NNc1nc2ccccc2nc1C(F)(F)F)c1ccccc1 | -0.7 | 97.9* | 24.5 | -0.9 | 46.6 | nt
CO[C@H]1CN(C)C(=O)c2ccc(NS(=O)(=O)c3cccc(Cl)c3)cc2OC[C@@H](C)NC[C@H]1C | nt | nt | nt | nt | nt | 41.2*
C[C@H]1CN([C@@H](C)CO)C(=O)c2cc(C#Cc3ccncc3)cnc2O[C@H]1CN(C)C(=O)c1ccccc1F | nt | nt | nt | nt | nt | -1.1
